This excerpt belongs to a sample that is enriched for hits.
PI4K2A block – PI4K2A (human) kinase inhibition; Q9BTU6; purified PI4K2A, ADP-Glo luminescence, 1 h; hits give low values; activity change, negative = inhibition, % at 76.9 µM; 420,000 compounds, 0.13% hits; in the data active means activity change below about -50%; inconclusive means mostly about -30% to -49%
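Compounds are screened against recombinant PI4K2A using PI as substrate and ATP, the latter dispensed at 300 microM. Reactions run one hour at ambient temperature before ADP-Glo detection; full inhibition defined by wells lacking enzyme.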
Tb PFK inh-1 – blocks T. brucei phosphofructokinase; 330,000 compounds, 0.17% hits; T. brucei PFK, ADP-Glo luminescence; O15648; Potency, µM (highest dose often 57.5 µM), actives largely listed as inhibitors; AID 485367; further: nearly all actives have a fitted effect of over 60% in size
Target sequence (O15648 whole entry, looked up): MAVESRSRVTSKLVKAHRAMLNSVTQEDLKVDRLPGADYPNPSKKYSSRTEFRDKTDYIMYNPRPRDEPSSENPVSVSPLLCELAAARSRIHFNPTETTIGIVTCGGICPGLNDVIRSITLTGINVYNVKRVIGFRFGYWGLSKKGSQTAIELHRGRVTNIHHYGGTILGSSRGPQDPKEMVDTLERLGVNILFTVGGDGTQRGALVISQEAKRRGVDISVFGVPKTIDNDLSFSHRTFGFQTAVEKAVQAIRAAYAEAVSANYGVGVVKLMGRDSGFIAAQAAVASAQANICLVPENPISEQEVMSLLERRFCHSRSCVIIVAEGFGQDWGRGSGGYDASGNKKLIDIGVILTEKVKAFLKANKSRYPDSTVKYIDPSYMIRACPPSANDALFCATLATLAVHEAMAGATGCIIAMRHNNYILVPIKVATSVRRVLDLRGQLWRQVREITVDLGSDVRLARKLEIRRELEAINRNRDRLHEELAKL
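Luminescent ADP detection (ADP-Glo, two-step: ATP depletion then ADP-to-ATP conversion for luciferase) reported PFK activity after 45 min room-temperature reaction of 1.25 nM enzyme with 0.5 mM F6P and 0.1 mM ATP at pH 8.0.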
PI5P4K alpha inh – PI5P4K alpha (human) kinase inhibition | PI5P4Kalpha enzyme, ADP-Glo luminescence, 60 min; hits give low values | max response, % | 330,000 compounds, 1.2% hits; active means max response of -50% or lower; inconclusive means between -30% and -50%; inactive means -30% or higher; further: value at the top dose of about 77 µM
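Luminescence from ADP-Glo served as readout of PI5P4Kalpha activity in a qHTS format. Reaction: enzyme, substrate, compound, ATP at 5 microM final, 60 min at RT.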
Pin1 inhibitor – blocks the human prolyl isomerase Pin1; Pin1 FP peptide displacement, HiFluor488, 10 min; Q13526; AID 504891; 390,000 compounds, 0.009% hits; Potency, µM (series often up to 115 µM), most hits filed as inhibitors; active means well fitted inhibition curve with a large enough effect in the polarisation, with a control signal flat, not every such curve was filed as active; inconclusive means small, poorly fitted or top-dose-only effect, or effect the other way, or a change in a side signal; inactive means no such curve, though single readings can be large or run the other way; the % refers to the polarisation
Target sequence (Q13526 whole entry, looked up): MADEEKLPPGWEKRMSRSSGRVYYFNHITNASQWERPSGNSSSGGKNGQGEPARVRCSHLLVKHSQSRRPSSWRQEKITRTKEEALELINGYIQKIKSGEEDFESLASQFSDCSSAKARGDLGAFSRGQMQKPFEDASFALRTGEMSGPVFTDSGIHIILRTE
Tb PGK inh – inhibitors of T. brucei phosphoglycerate kinase. 380,000 compounds, 0.043% hits. Potency, µM (titrated, usually from 57.5 µM), hits mostly inhibitors. AID 602233. P07378. PGK/GAPDH coupled, Kinase-Glo luminescence, 60 min; further: nearly all actives have a fitted effect of over 60% in size
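Recombinant glycosomal PGK reaction used 1,3-bisphosphoglycerate generated in-well by GAPDH (100nM final) in 100mM TEA pH 7.6, 5mM MgCl2, 0.01% Tween-20. After 60 minutes at room temperature, ATP was read by Kinase-Glo Plus luminescence end-point.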
TbPFK ATP – orthogonal confirmation of T. brucei phosphofructokinase inhibitors; shares compounds with Tb PFK inh-1; AID 504636; Tb PFK enzyme, ATP depletion, Kinase-Glo Plus luminescence; Potency, µM (series often up to 57.5 µM); 1,100 compounds, 47% hits; calls by dose curve; further: nearly all actives have a fitted effect of over 60% in size
Tb PFK inh-2 – T. brucei PFK enzyme inhibition, hit validation; shares compounds with Tb PFK inh-1; purified T. brucei PFK, ADP-Glo luminescence, 45 min; Potency, µM (series often up to 57.5 µM), hits mostly inhibitors; 1,100 compounds, 41% hits; further: nearly all actives have a fitted effect of over 60% in size
Large screens that a line does not name were inactive (follow-up assays come after a bar, where shown). Unless noted, the call rests on the fitted dose curve; in most records, active means well fitted curve in the direction sought with a large enough effect; inconclusive means small, poorly fitted or top-dose-only effect, or another doubt; inactive means no such curve, though single readings can be large; an effect the other way counts as inactive or inconclusive.

CN1CCN(c2ccc([N+](=O)[O-])c(SCCO)c2)CC1	none
CC/C(=N/Nc1cccc(Cl)c1)c1cnnc(SC)n1	Tb PFK inh-1 inconclusive | TbPFK ATP inconclusive | Tb PFK inh-2 inconclusive
CCOc1ccc(NC(=O)CCS(=O)(=O)c2ccc(Br)cc2)cc1	Tb PFK inh-1 15µM, Tb PGK inh inconclusive | TbPFK ATP 2.7µM | Tb PFK inh-2 4.8µM
CCOC(=O)C1=C(C)c2ccccc2N(C(=O)OC)C1(C)C(=O)OCC (configuration not stated)	Tb PFK inh-1 inconclusive | TbPFK ATP 21µM | Tb PFK inh-2 inconclusive
Cc1ccc(N/N=C/c2c(O)n(-c3ccccc3)c(=O)[nH]c2=O)cc1	none
O=C(c1csc2c1CCCCC2)N1CCC2(CC1)OCCO2	none (no result: PI5P4K alpha inh)
C[n+]1cccc2cccc([O-])c21	PI4K2A block inconclusive, Tb PFK inh-1 inconclusive, Pin1 inhibitor inconclusive | TbPFK ATP inconclusive | Tb PFK inh-2 inconclusive
CCCC[N+]12C3C[C@H](C4[C@H](O)[C@]5(C[C@@H]41)c1ccccc1N(C)[C@@H]35)[C@H](CC)[C@H]2O (some centres not stated)	none (no result: Tb PGK inh)
O=P(O)(O)CN1CCNCCN(CP(=O)(O)O)CCNCC1	none (no result: Tb PFK inh-1)
c1ccc(-c2csc(-n3cnnn3)n2)cc1	Tb PFK inh-1 inconclusive | TbPFK ATP inconclusive | Tb PFK inh-2 inactive
CC(=O)N(C)Cc1ccc(C(=O)CCl)cc1	Tb PFK inh-1 inconclusive | TbPFK ATP 2.4µM | Tb PFK inh-2 3µM
Cc1ccnc(NS(=O)(=O)c2ccc(NC(=O)Cc3ccc(Cl)cc3)cc2)n1	Tb PFK inh-1 27µM | TbPFK ATP 15µM | Tb PFK inh-2 inconclusive
COc1cccc(CC(=O)Nc2ccc(S(=O)(=O)Nc3nccs3)cc2)c1	Tb PFK inh-1 19µM | TbPFK ATP 19µM | Tb PFK inh-2 inconclusive
Cc1ccc(OCC(=O)N2CCN(Cc3ccc([N+](=O)[O-])cc3)CC2)cc1	none
Nn1c(Cc2cccc3ccccc23)n[nH]c1=S	Tb PFK inh-1 inconclusive | TbPFK ATP 1.5µM | Tb PFK inh-2 2.1µM
Cc1ccnc(NC(=O)CCCc2ccc(N(CCCl)CCCl)cc2)n1	none (no result: Tb PFK inh-1)
C#C[C@@]1(O)CCC2C3CCC4=C/C(=N/OCC(=O)NC(C(=O)NC(CC(C)C)C(=O)O)C(C)C)CC[C@]4(C)C3CC[C@@]21C (some centres not stated)	none
CCC(=O)c1cn(Cc2ccc(C#N)cc2)c2ccccc12	none
Cc1cc(N(CCCl)CCCl)ccc1C=NNC(=O)c1cccnc1	none (no result: Tb PFK inh-1)
O=C(C1CCN(c2ncnc3c2nc2n3CCCCC2)CC1)N1CCN(c2cccc(Cl)c2)CC1	Tb PFK inh-1 9.5µM | TbPFK ATP 24µM | Tb PFK inh-2 inconclusive
O=C(CSC1=NS(=O)(=O)c2ccccc2N1)c1ccccc1	Tb PFK inh-1 inconclusive | TbPFK ATP 21µM | Tb PFK inh-2 inconclusive
CCOc1cc2c(cc1OCC)-n1cccc1C(c1ccccc1F)NC2 (configuration not stated)	none
CCNc1nc(Cl)nc(NC(C)C)n1	none
C=C(C)c1cccc(C(C)(C)NC(=O)NC2CN3CCC2CC3)c1 (configuration not stated)	none (no result: PI5P4K alpha inh)
N#Cc1ccc(CN2Cc3ccccc3-n3nncc3C2)cc1	none (no result: Tb PFK inh-1, Pin1 inhibitor)
CCOCCCN=Cc1c(O)n(Cc2ccccc2)c(=O)[nH]c1=O	none
COC(=O)C1=C(c2cccc(C#N)c2)C[C@@H]2CC[C@H]1N2C(=O)N1CCCCC1	none
O=C(C1CCN(S(=O)(=O)c2cccnc2)CC1)N1CCN(c2cccc(Cl)c2)CC1	Tb PFK inh-1 21µM | TbPFK ATP inconclusive | Tb PFK inh-2 inactive
N=C1C(c2ccccc2)=C(O)CN1Cc1ccco1	none (no result: PI5P4K alpha inh)
CCOC(=O)C1(c2ccccc2)Oc2ccccc2C(c2ccc(OC)cc2)=C1C(=O)OC (configuration not stated)	none
Cc1cc(SCc2ccc(Cl)c(Cl)c2)nc(=O)[nH]1	Tb PFK inh-1 inconclusive | TbPFK ATP 12µM | Tb PFK inh-2 24µM
CN1CCN(C(=O)c2sc(=S)n(-c3ccccc3)c2N)CC1	Tb PFK inh-1 11µM, PI5P4K alpha inh inconclusive | TbPFK ATP 3.8µM | Tb PFK inh-2 5.4µM
CC(C)(C)C(=O)[C@@H]1[C@@H]2C(=O)N(c3ccc4c(c3)OCCO4)C(=O)[C@@H]2C2c3ccccc3C=CN21 (some centres not stated)	Tb PFK inh-1 inconclusive | TbPFK ATP inactive | Tb PFK inh-2 inactive
O=S(=O)(c1ccc(Cl)cc1)N1CCCCC1c1cccnc1 (configuration not stated)	none
O=CC(Cl)P(=O)(N1CCOCC1)N1CCOCC1 (configuration not stated)	none
Cc1cccc(Cn2cc(C=O)c3ccccc32)c1	none
Cc1ccc(N/N=C/c2c(C)c(C#N)c(=O)n(C)c2O)cc1C	Tb PFK inh-1 inconclusive, PI5P4K alpha inh -54, Pin1 inhibitor inconclusive | TbPFK ATP inactive | Tb PFK inh-2 inactive
CC1(C)CC(=O)C(C(C2=C(O)CC(C)(C)CC2=O)c2cccs2)C(=O)C1 (configuration not stated)	Tb PFK inh-1 inconclusive, PI5P4K alpha inh inconclusive | TbPFK ATP inactive | Tb PFK inh-2 inconclusive
O=C(Cc1ccc(Cl)cc1)Nc1ccc(S(=O)(=O)Nc2ncccn2)cc1	Tb PFK inh-1 21µM | TbPFK ATP 11µM | Tb PFK inh-2 19µM
O=C(Cc1ccc(Br)cc1)Nc1ccc(S(=O)(=O)Nc2ncccn2)cc1	Tb PFK inh-1 24µM | TbPFK ATP 21µM | Tb PFK inh-2 21µM
O=Cc1cn(Cc2cccc([N+](=O)[O-])c2)c2ccccc12	Tb PFK inh-1 inconclusive | TbPFK ATP inconclusive | Tb PFK inh-2 inactive
CCN(CC)C(=O)c1ccc(NC(=O)COC(=O)c2ccc(Cl)s2)cc1	none
O=C1C=C(NCc2ccc(Cl)cc2Cl)C2(CCCCC2)O1	Tb PFK inh-1 11µM (no result: PI5P4K alpha inh) | TbPFK ATP 5.4µM | Tb PFK inh-2 17µM
Cc1ccc(-c2nc3c(c(SCC(=O)Nc4cccc(C(=O)O)c4)n2)Cc2cccc(C)c2O3)cc1	Tb PFK inh-1 1.7µM, Pin1 inhibitor inconclusive (no result: PI4K2A block, PI5P4K alpha inh, Tb PGK inh) | TbPFK ATP 1.1µM | Tb PFK inh-2 inconclusive
O=C(CN1C(=O)/C(=C2\SC(=S)N(CCS(=O)(=O)O)C2=O)c2ccccc21)Nc1cccc(Br)c1	Tb PFK inh-1 27µM, PI5P4K alpha inh -97, Tb PGK inh inconclusive (no result: Pin1 inhibitor) | TbPFK ATP 4.3µM | Tb PFK inh-2 7.6µM
O=C(COC(=O)c1cc2c(s1)CCC2)Nc1ccc(F)cc1	Tb PFK inh-1 11µM, PI5P4K alpha inh inconclusive, Pin1 inhibitor inconclusive, Tb PGK inh inconclusive | TbPFK ATP inconclusive | Tb PFK inh-2 inconclusive
C#CC(CC)(CC)NC(=O)Nc1ccc(OCC)cc1	none

From PubChem BioAssay
